Common to all, as to experiment: protein-binding microarray (PBM); PBM: ~300 nM protein, 6 mM HEPES pH 7.8, 80 mM KCl, 0.5 mM EDTA, 0.5 mM EGTA, 6% glycerol, 35 ng/ul poly-dIdC, 1% milk, 1 h, room temperature; Ap Aiptasia and Nv Nematostella (sea anemones) / Co Capsaspora / Aq Amphimedon (sponge) / Dm Drosophila / Hu human; RHD is the Rel homology domain; high values mean tight binding
Holding throughout (settings): dsDNA, one strand shown

In assay [1] the target is T1, GST-Ap-NF-kB RHD (Exaiptasia pallida (Aiptasia), UniProt A0A913YAJ5 2-422).
T1 sequence: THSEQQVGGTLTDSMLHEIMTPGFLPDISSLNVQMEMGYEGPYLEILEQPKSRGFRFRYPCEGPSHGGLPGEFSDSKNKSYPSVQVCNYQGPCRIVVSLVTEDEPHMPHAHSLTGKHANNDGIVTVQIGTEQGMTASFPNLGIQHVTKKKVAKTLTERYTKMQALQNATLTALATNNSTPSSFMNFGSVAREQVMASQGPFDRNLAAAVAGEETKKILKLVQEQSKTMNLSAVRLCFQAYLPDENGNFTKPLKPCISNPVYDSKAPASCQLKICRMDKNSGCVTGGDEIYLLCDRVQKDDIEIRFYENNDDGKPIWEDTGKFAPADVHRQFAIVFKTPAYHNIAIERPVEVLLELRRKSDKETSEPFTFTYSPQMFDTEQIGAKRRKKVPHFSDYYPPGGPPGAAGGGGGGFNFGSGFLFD

For assay [2], the target named is T2, GST-Nv-NF-kB (Cys allele) (Nematostella vectensis, UniProt E5G601 2-411).
T2 sequence: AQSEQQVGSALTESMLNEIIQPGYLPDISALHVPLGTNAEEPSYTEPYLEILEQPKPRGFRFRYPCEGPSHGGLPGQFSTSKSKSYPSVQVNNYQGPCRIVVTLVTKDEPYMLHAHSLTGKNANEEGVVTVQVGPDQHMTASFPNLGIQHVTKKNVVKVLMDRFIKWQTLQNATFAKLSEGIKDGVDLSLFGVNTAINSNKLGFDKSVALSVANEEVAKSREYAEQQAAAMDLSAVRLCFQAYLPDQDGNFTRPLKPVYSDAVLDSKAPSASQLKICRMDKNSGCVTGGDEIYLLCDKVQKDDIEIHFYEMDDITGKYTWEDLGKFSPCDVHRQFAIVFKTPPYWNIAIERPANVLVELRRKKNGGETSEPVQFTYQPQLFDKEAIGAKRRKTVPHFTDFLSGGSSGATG

For assay [3], the target named is T3, GST-Nv-NF-kB (Ser allele) (Nematostella vectensis, UniProt A7UNT2 2-411).
T3 sequence: T2 sequence with Q21R, C66S, S207N, E215Q, V217A, E225K, A268E, D399E

Assay [4] addresses T4, GST-Co-NF-kB (Capsaspora owczarzaki, UniProt F1ARL5 200-546).
T4 sequence: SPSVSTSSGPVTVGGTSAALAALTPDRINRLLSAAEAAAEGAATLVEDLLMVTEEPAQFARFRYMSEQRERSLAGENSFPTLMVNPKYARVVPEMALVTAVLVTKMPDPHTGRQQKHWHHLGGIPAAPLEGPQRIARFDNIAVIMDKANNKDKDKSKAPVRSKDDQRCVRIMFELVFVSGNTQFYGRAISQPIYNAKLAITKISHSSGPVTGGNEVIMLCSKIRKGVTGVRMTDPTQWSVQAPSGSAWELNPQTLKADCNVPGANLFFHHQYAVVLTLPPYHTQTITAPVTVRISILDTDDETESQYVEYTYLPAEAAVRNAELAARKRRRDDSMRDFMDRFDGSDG

In assay [5] the target is T5, GST-Dm-Relish (Drosophila melanogaster, UniProt Q94527 99-473).
T5 sequence: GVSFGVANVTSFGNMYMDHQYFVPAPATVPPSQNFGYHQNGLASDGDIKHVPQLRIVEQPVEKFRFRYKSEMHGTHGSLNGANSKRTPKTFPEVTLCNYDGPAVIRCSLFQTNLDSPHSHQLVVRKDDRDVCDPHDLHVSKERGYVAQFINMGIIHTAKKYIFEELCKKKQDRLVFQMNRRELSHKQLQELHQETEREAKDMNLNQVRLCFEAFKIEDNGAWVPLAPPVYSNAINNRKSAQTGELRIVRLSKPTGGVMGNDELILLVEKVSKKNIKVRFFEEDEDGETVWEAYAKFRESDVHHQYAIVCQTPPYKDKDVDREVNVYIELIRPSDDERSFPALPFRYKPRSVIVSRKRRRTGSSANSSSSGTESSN

Assay [6] addresses T6, GST-Aq-NF-kB (Amphimedon queenslandica, UniProt A9Y5G7 2-389).
T6 sequence: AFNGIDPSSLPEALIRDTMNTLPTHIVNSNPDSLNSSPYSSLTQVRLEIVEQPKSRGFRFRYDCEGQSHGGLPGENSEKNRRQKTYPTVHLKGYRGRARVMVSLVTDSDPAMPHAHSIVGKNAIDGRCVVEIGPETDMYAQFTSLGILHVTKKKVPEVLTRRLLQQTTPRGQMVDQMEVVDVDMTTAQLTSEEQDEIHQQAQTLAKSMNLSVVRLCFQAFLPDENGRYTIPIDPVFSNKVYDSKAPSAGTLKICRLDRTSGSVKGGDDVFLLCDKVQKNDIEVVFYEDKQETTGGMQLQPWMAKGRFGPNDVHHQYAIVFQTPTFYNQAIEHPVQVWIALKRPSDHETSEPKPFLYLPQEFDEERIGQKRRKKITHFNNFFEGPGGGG

In assay [7] the target is GST-Hu-p50 (Homo sapiens, UniProt P19838 7-356).
Sequence of GST-Hu-p50 (P19838 7-356): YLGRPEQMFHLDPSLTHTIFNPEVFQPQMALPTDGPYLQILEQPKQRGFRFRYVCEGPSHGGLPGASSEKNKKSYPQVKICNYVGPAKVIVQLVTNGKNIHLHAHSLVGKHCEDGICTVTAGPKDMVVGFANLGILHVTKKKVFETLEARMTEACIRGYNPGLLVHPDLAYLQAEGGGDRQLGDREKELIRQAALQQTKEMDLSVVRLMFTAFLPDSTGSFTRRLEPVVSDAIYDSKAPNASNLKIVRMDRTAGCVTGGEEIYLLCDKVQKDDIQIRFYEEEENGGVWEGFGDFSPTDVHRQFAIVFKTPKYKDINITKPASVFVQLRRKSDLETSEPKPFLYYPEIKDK

Changes are numbered by the printed parent chain.

Regarding “CCGATTAACATCAAAAATCCCCTTGATGTTAATCGGGTCTTGATTCGCTTGACGCTGCTG”, the binding signal in assay [1] stood at 10.4 z-score; in assay [2] it was 12.3 z-score; in assay [3], 13.5 z-score; in assay [4], 4.34 z-score; in assay [5] it was 10.1 z-score; in assay [6] it was 8.57 z-score. Besides, the binding signal in assay [7] was found to be 8.54 z-score.

For “CCGATTAACATCAAGGAAGTCCCTGATGTTAATCGGGTCTTGATTCGCTTGACGCTGCTG”, the binding signal in assay [1] is 5.76 z-score; in assay [2], 5.94 z-score; in assay [3], 5.82 z-score; in assay [5], 7.11 z-score; in assay [6] it was 5.83 z-score; in assay [7], 4.82 z-score.

With “CCGATTAACATCAGGAAGTACCCTGATGTTAATCGGGTCTTGATTCGCTTGACGCTGCTG”, the binding signal in assay [1] is 3.65 z-score; in assay [2], 3.73 z-score; in assay [3] it was 3.95 z-score; in assay [5] it was 6.69 z-score; in assay [6] it was 6.15 z-score; in assay [7] it was 3.47 z-score.

Regarding “CCGATTAACATCAGGAAGCCCCATGATGTTAATCGGGTCTTGATTCGCTTGACGCTGCTG”, the binding signal in assay [1] turned out to be 4.01 z-score; in assay [2] it was 4.13 z-score; in assay [3] it was 2.15 z-score; in assay [5] it was 5.38 z-score; in assay [6] it was 4.02 z-score; in assay [7] it was 3.77 z-score.

In the case of “CCGATTAACATCACGGGAATTCCTGATGTTAATCGGGTCTTGATTCGCTTGACGCTGCTG”, the binding signal in assay [1] turned out to be 7.73 z-score; in assay [2] it was 7.86 z-score; in assay [3], 5.2 z-score; in assay [4] it was 5.35 z-score; in assay [5], 8.07 z-score; in assay [6], 8.38 z-score. The binding signal in assay [7] is 4.61 z-score.

Consider “CCGATTAACATCAGGGAGGTACCTGATGTTAATCGGGTCTTGATTCGCTTGACGCTGCTG”, for which the binding signal in assay [1] was found to be 3.34 z-score; in assay [2], 2.59 z-score; in assay [3], 2.93 z-score; in assay [5] it was 5.13 z-score; in assay [6], 3.92 z-score; in assay [7], 2.03 z-score.

On to “CCGATTAACATCACAGAACCCCCTGATGTTAATCGGGTCTTGATTCGCTTGACGCTGCTG”, for which the binding signal in assay [1] was 7.53 z-score; in assay [2] it was 5.51 z-score; in assay [3], 7.39 z-score; in assay [4], 2.33 z-score; in assay [5] it was 7.46 z-score; in assay [6] it was 5.42 z-score. Also, the binding signal in assay [7] came out at 6.43 z-score.

With “CCGATTAACATCAGGGGGAGAACTGATGTTAATCGGGTCTTGATTCGCTTGACGCTGCTG”, the binding signal in assay [1] came to 6.04 z-score; in assay [2], 5.02 z-score; in assay [3] it was 6.45 z-score; in assay [4], 7.22 z-score; in assay [5] it was 6.51 z-score; in assay [6] it was 4.8 z-score. The sequence further gave a binding signal in assay [7] of 5.85 z-score.

For the sequence “CCGATTAACATCAGGAGCTCCCCTGATGTTAATCGGGTCTTGATTCGCTTGACGCTGCTG”, the binding signal in assay [1] came out at 4.8 z-score; in assay [2], 2.61 z-score; in assay [3] it was 1.84 z-score; in assay [4], 2.71 z-score; in assay [5] it was 1.84 z-score; in assay [6], 4.7 z-score. In assay [7], this sequence registered a binding signal of 2.1 z-score.

“CCGATTAACATCAGGGTACTACCTGATGTTAATCGGGTCTTGATTCGCTTGACGCTGCTG”: the binding signal in assay [1] worked out at 2.34 z-score; in assay [2], 1.63 z-score; in assay [3], 2.2 z-score; in assay [5] it was 1.62 z-score; in assay [6] it was 4.13 z-score; in assay [7], 1.43 z-score.

In the case of “CCGATTAACATCAAAATTCCCCATGATGTTAATCGGGTCTTGATTCGCTTGACGCTGCTG”, the binding signal in assay [1] amounted to 8.8 z-score; in assay [2], 9.9 z-score; in assay [3] it was 10.5 z-score; in assay [4], 7.72 z-score; in assay [5], 7.31 z-score; in assay [6], 7.95 z-score. The same sequence yielded a binding signal in assay [7] of 6.99 z-score.

On to “CCGATTAACATCAGGAAATTACCTGATGTTAATCGGGTCTTGATTCGCTTGACGCTGCTG”, for which the binding signal in assay [1] is 1.96 z-score; in assay [2] it was 4.03 z-score; in assay [3] it was 5.26 z-score; in assay [5], 4.76 z-score; in assay [6] it was 5.23 z-score; in assay [7], 3.82 z-score.

Values taken from paper PMC5700166.
